Source: PubChem BioAssay (several laboratories)
DSG3 Ab inh: blocks pemphigus antibody binding to human desmoglein-3 | P32926 | DSG3-coupled beads, scFv-anti-DSG3-GFP binding, flow cytometry; hits give low values | binding (percent of control), % at 10 µM | 310,000 compounds, 0.48% hits | AID 588358;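 active = binding more than 3 SD below its plate's average and above zero; inconclusive = below that plate limit but binding exactly zero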;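 note: hits lower antibody fragment binding to DSG3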
PREPL inh: inhibitors of human prolyl oligopeptidase-like enzyme PREPL; recombinant PREPL, fluorescence polarization activity-based probe; 320,000 compounds, 0.68% hits; Q4J6C6; inhibition, % at 5.96 µM; in the data active = inhibition above about 43%;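 note: 0% = enzyme with DMSO and 100% = wells lacking enzyme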
GRK2 inh: human GRK2 inhibition via aptamer displacement; P25098; bead flow cytometry, FAM-aptamer displacement from GRK2; inhibition of aptamer binding, % at 10 µM; 330,000 compounds, 0.59% hits; AID 488847;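 active = inhibition of aptamer binding above 40%, roughly 3 SD of noise, on plates passing a quality check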;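 note: median bead fluorescence of bound FAM aptamer so fluorescent compounds give negative values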
JMJD2C inh: inhibitors of human GASC-1 (JMJD2C) demethylase. 330,000 compounds, 0.069% hits. GST-JMJD2C(1-420) H3K9me3 demethylation, DELFIA europium. AID 2099. inhibition, % at 2.35 µM. Q9H3R0;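 active = more than half of a compound's replicate wells show inhibition beyond 50%, single wells judged on their own value; inconclusive = some, but no more than half, of replicates pass 50% inhibition; inactive = no replicate passes 50% inhibition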;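 note: signal counts dimethyl H3K9 product captured on neutravidin plate; 0% = median of DMSO wells and 100% = 0.3 times that DMSO median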
Target sequence (Q9H3R0 1-420 limits assumed): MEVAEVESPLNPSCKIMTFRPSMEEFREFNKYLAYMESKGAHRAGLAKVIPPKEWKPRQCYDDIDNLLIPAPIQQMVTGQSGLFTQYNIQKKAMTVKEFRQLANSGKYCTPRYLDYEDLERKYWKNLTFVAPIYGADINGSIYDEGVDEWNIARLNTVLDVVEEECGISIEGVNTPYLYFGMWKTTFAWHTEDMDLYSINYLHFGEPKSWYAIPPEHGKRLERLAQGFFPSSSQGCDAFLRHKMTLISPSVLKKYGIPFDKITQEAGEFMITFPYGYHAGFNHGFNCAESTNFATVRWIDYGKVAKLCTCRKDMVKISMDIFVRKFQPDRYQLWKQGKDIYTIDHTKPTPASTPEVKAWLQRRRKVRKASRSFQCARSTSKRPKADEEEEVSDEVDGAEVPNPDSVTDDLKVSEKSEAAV
VLA-4 inh: inhibition in a human VLA-4 binding assay; P13612; VLA-4 expressing cells, ligand binding flow cytometry; inhibition, % (about 7 µM as worked out from the volumes in the protocol); 330,000 compounds, 0.2% hits; AID 2557; in the data active = inhibition above about 50%
VLA-4 allo CP: confirmation of allosteric modulators of human VLA-4 integrin | shares compounds with VLA-4 inh | U937 cells, HUTS-21 LIBS mAb binding, flow cytometry; LDV ligand present at threefold Kd | inhibition, % at 6.7 µM | 1,300 compounds, 2% hits | AID 2813; in the data active = inhibition above about 40%;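 note: 0% = ligand without compound and 100% = no ligand background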
* = called active by the depositor. The list is not random: actives were taken first. Their share in the collection is about 1.6%.

What do the screens show for `Cc1ccc(S(=O)(=O)C(NC(=O)c2ccccc2)=C(Cl)Cl)cc1`?
DSG3 Ab inh: inconclusive; PREPL inh: 9.8; GRK2 inh: 0.0; JMJD2C inh: 0.4; VLA-4 inh: 53.6*; VLA-4 allo CP: -1.1

Results for CC1CCN(C(=O)COC(=O)c2cc3ccccc3oc2=O)CC1 ?
DSG3 Ab inh: 83.3; PREPL inh: 6.8; GRK2 inh: 0.0; JMJD2C inh: 1.3; VLA-4 inh: 9.5

How did O=C1[C@@H]2C(c3cccnc3)=NO[C@@H]2C(=O)N1c1ccc(Br)cc1 do in these assays?
DSG3 Ab inh: 103.5; PREPL inh: -1.0; GRK2 inh: 5.0; JMJD2C inh: -3.6; VLA-4 inh: 9.8

What do the screens show for `Cc1cc(O)c(NC(=O)c2cc([N+](=O)[O-])ccc2Cl)cc1C`?
DSG3 Ab inh: 106.3; PREPL inh: 5.1; GRK2 inh: 0.0; JMJD2C inh: 1.6; VLA-4 inh: 51.2*; VLA-4 allo CP: -7.7

Results for Cc1ccc(S(=O)(=O)N2CC3(O)CN(C(=O)OC(C)C)N(C(=O)OC(C)C)CC3(OC(=O)NC3CCCC3)C2)cc1 (stereo not drawn) ?
DSG3 Ab inh: 104.1

Results for COCCNC(=O)/C(C#N)=C/c1c(F)cccc1Cl ?
DSG3 Ab inh: 98.3; PREPL inh: -1.0; GRK2 inh: 1.0; JMJD2C inh: -29.1; VLA-4 inh: 5.3; VLA-4 allo CP: 5.4

How did CCNC(=S)Nc1cc(OCC)c(N2CCOCC2)cc1OCC do in these assays?
DSG3 Ab inh: 82.7; PREPL inh: -0.2; GRK2 inh: 1.0; JMJD2C inh: 4.8; VLA-4 inh: 45.2; VLA-4 allo CP: 1.3

What do the screens show for `O=C(N/N=C/c1ccc(Cl)cc1)c1cc(-c2cccnc2)nc2ccccc12`?
DSG3 Ab inh: 90.7; PREPL inh: 19.5; GRK2 inh: 0.0; JMJD2C inh: -3.8; VLA-4 inh: 49.9*; VLA-4 allo CP: 18.3

What do the screens show for `Cc1ccc(NC(=O)CN2CCc3cc4c(cc3C2)OCCCO4)cc1`?
DSG3 Ab inh: 99.6; PREPL inh: -6.2; GRK2 inh: 2.0; JMJD2C inh: 69.3; VLA-4 inh: 54.6*; VLA-4 allo CP: 2.7

How did CC1CC(C)C(=O)C(C(CC2CC(=O)NC(=O)C2)OC(=O)CC(=O)c2ccccc2)C1 (stereo not drawn) do in these assays?
DSG3 Ab inh: 94.5

How did Clc1ccc(N=c2ssnc2Cl)cc1 do in these assays?
DSG3 Ab inh: 92.2; PREPL inh: 5.3; GRK2 inh: 0.0; JMJD2C inh: inconclusive; VLA-4 inh: 0.2

What do the screens show for `O=C(Nc1ccc2[nH]c(=O)[nH]c2c1)C(F)(F)F`?
DSG3 Ab inh: 98.3; PREPL inh: -1.3; GRK2 inh: 0.0; JMJD2C inh: 15.4; VLA-4 inh: -2.3

How did COc1ccc(-c2sc3ccccc3c2-c2ccc(OCCN(C)C)cc2)cc1 do in these assays?
DSG3 Ab inh: 105.4; PREPL inh: 29.4; GRK2 inh: 0.0; JMJD2C inh: 15.2; VLA-4 inh: 67.0*; VLA-4 allo CP: 44.4*

How did COC(=O)COc1ccc(NC(=O)C(c2ccccc2)c2ccccc2)cc1 do in these assays?
DSG3 Ab inh: 102.5; PREPL inh: 4.0; GRK2 inh: 12.0; JMJD2C inh: -4.1; VLA-4 inh: 49.9*; VLA-4 allo CP: 13.6

How did CCN(CC(=O)NCc1ccc(Cl)cc1)S(=O)(=O)c1ccc(F)cc1 do in these assays?
DSG3 Ab inh: 100.8; PREPL inh: -15.2; GRK2 inh: 14.0; JMJD2C inh: 3.2; VLA-4 inh: -3.7; VLA-4 allo CP: 11.8

How did Cc1ccc(C(=O)NC(=S)NCc2cccnc2)cc1C do in these assays?
DSG3 Ab inh: 106.4; PREPL inh: -18.3; GRK2 inh: 4.0; JMJD2C inh: -4.5; VLA-4 inh: 54.9*; VLA-4 allo CP: -9.5

How did COc1ccc(CNC(=O)CN(C)S(=O)(=O)c2ccccc2)cc1 do in these assays?
DSG3 Ab inh: 101.9; PREPL inh: 8.7; GRK2 inh: 6.0; JMJD2C inh: -9.5; VLA-4 inh: 52.3*; VLA-4 allo CP: 0.7

What do the screens show for `CC(=O)c1ccc(NC(=O)C(C)Sc2nnc(C3CC3)n2C2CC2)cc1` (stereo not drawn)?
DSG3 Ab inh: 98.6; PREPL inh: 7.2; GRK2 inh: 0.0; JMJD2C inh: -12.8; VLA-4 inh: -6.8

How did Cc1ccccc1OCc1ccc(C(=O)N2CC(C)OC(C)C2)o1 (stereo not drawn) do in these assays?
DSG3 Ab inh: 95.0; PREPL inh: 18.8; GRK2 inh: 0.0; JMJD2C inh: 7.1; VLA-4 inh: -9.3

What do the screens show for `COc1cccc(-n2c(Cc3cc(=O)[nH]c(=O)[nH]3)nnc2SCC(=O)N2CCCCC2)c1`?
DSG3 Ab inh: 109.2; PREPL inh: -4.9; GRK2 inh: 3.0; JMJD2C inh: -1.0; VLA-4 inh: 8.8; VLA-4 allo CP: -1.5

How did CCN(C[C@H]1N[C@@](CC)(C(=O)OC)[C@H]2C(=O)N(Cc3ccccc3)C(=O)[C@@H]12)S(=O)(=O)c1ccc(C(C)(C)C)cc1 do in these assays?
DSG3 Ab inh: 94.1; PREPL inh: 17.6; GRK2 inh: 3.0; JMJD2C inh: 44.0; VLA-4 inh: 26.8

What do the screens show for `Cc1ccc(NC(=O)CN2CCc3cc4c(cc3C2)OCCCO4)cc1C`?
DSG3 Ab inh: 101.7; PREPL inh: 4.6; GRK2 inh: 2.0; JMJD2C inh: -6.4; VLA-4 inh: 1.2

What do the screens show for `O=C(Nc1ccc2oc(-c3ccncc3)nc2c1)c1ccc2c(c1)OCO2`?
DSG3 Ab inh: 98.5; PREPL inh: 7.2; GRK2 inh: 8.0; JMJD2C inh: -8.0; VLA-4 inh: -5.8

How did COC(=O)c1sc2nc(N3CCCCC3)c3c(c2c1N)CCCC3 do in these assays?
DSG3 Ab inh: 92.5; PREPL inh: 4.5; GRK2 inh: 5.0; JMJD2C inh: 5.2; VLA-4 inh: 89.8*; VLA-4 allo CP: 0.0

Results for c1ccc(-c2sc3ccccc3c2-c2ccc(OCCN3CCOCC3)cc2)cc1 ?
DSG3 Ab inh: 104.6; PREPL inh: 2.2; GRK2 inh: 2.0; JMJD2C inh: -11.2; VLA-4 inh: 6.0; VLA-4 allo CP: -4.9

What do the screens show for `O=C(O)c1c(C(=O)O)c(-c2ccc(F)cc2)n2c1CCC2`?
DSG3 Ab inh: 100.7; PREPL inh: 3.6; GRK2 inh: 4.0; JMJD2C inh: inconclusive; VLA-4 inh: 43.6; VLA-4 allo CP: -12.6

How did O=C(NC1CCCCCC1)C1CC(=O)N(Cc2ccccc2)C1 (stereo not drawn) do in these assays?
DSG3 Ab inh: 112.5; PREPL inh: 9.0; GRK2 inh: 1.0; JMJD2C inh: -3.5; VLA-4 inh: -5.8

How did O=C(NCC1CCCO1)c1sc(=S)n2c1[nH]c(=O)c1ccc(C(=O)N3CCCCC3)cc12 (stereo not drawn) do in these assays?
PREPL inh: 22.8; GRK2 inh: 10.0; JMJD2C inh: -1.8; VLA-4 inh: 33.4

What do the screens show for `CCOC(=O)c1cccc(NC(=O)CN(c2ccc(C)cc2)S(=O)(=O)c2c(C)n[nH]c2C)c1`?
DSG3 Ab inh: 110.6; PREPL inh: -11.3; GRK2 inh: 0.0; JMJD2C inh: 2.8; VLA-4 inh: 57.1*; VLA-4 allo CP: -6.7
